PubChem BioAssay (NCATS)
Records with an inconclusive call do not appear. Active and inactive are the calls of the source. Calls come from the whole dose curve; as a rule, active = well fitted inhibition curve with a large enough effect; inconclusive = small, poorly fitted or top-dose-only effect; inactive = no such curve, though single readings can be large or run the other way.

Experiment: BET inhibitor-based combinations targeting novel dependencies in MECOM-rearranged (r) AML: SET-2 cell line (AID 2202231); note: nearly all actives have a fitted effect of over 35% in size;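 for viability: plate controls were DMSO treated cells for no effect and wells without cells for full effect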
Conditions: SET-2 AML cells viability, CellTiter-Glo luminescence, 48 h; viability: stronger effect = lower value, series mostly up to about 46 µM
Outline: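 Luminescent ATP readout (CellTiter-Glo) after 48 hr drug exposure gives viability. Curves span 11 concentrations and are normalized to DMSO and empty wells. Activity is reported as area under the curve and its Z-transform within each cell line.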
Potency is the fitted concentration of half-maximal effect.

| Compound | viability | Potency |
| --- | --- | --- |
| CC(C)(C)C(=O)Oc1ccc(S(=O)(=O)Nc2ccccc2C(=O)NCC(=O)O)cc1 | 111% (inactive) |  |
| COc1ccc(Cc2nccc3cc(OC)c(OC)cc23)cc1OC |  | 11.8 µM (active) |
| CC(C)COCC(CN(Cc1ccccc1)c1ccccc1)N1CCCC1 (centres undefined) |  | 23.5 µM (active) |
| Cc1cc(C)c(/C=C2\C(=O)Nc3ccccc32)[nH]1 | 96.4% (inactive) |  |
| NCCc1cnc[nH]1 | 93.4% (inactive) |  |
| CCN1/C(=C/C(C)=O)Sc2ccc(OC)cc21 | 93.6% (inactive) |  |
| Nc1nc2c(ncn2COCCO)c(=O)[nH]1 | 125% (inactive) |  |
| NS(=O)(=O)c1cc2c(cc1Cl)NCNS2(=O)=O | 107% (inactive) |  |
| CC1=C(/C=C/C(C)=C/C=C/C(C)=C/C(=O)O)C(C)(C)CCC1 | 106% (inactive) |  |
